Source: PubChem BioAssay
A selection: hits, their analogues and other compounds. The true share with any hit is near 19%.
DT40 TDP1 no CPT – qHTS for Inhibitors of human tyrosyl-DNA phosphodiesterase 1 (TDP1): qHTS in cells in absence of CPT. DT40 Tdp1-/- hTDP1 cells, no CPT, ATP luminescence, 48 h. Potency, µM (titrated, usually from 46.2 µM), actives largely listed as inhibitors. actives 15% (n = 420,000); note: nearly all actives have a fitted effect of over 55% in size
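Readout: luminescence from CellTiter-Glo after 30 min in the dark at RT. Cells: DT40 Tdp1-/- with stable hTDP1, 400/well. Exposure: compounds alone, ≥48 hr, 37 °C.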
HT1080 IDH1KD tx – HT-1080 IDH1 knockdown cell toxicity (counter line). HT-1080 IDH1 knockdown viability, ATP luminescence, 48 h. Potency, µM (highest dose often 46.1 µM), actives largely listed as cytotoxic. actives 2% (n = 360,000)
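Luminescent ATP read-out (CellTiter-Glo, 10 min at room temperature) after 48 h compound exposure at 37 °C gave viability of IDH1-knockdown HT-1080 cells. Activity was normalised to DMSO and cell-free wells, then fitted as concentration-response curves.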
DT40 TDP1 CPT – DT40-hTDP1 cell growth loss with CPT; chicken DT40 Tdp1-/-;hTDP1 cells + 20 nM CPT, ATP luminescence, 48 h; Potency, µM (top dose mostly 46.2 µM), hits mostly inhibitors; actives 12% (n = 420,000); note: nearly all actives have a fitted effect of over 55% in size
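Chicken DT40 Tdp1-/- cells complemented with human TDP1, 400 cells/well, exposed to compounds plus 20 nM camptothecin for at least 48 h at 37 C; viability read as ATP content by CellTiter-Glo luminescence.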
KB-3-1 tox – kills parental KB-3-1 adenocarcinoma cells | KB-3-1 viability, CellTiter-Glo ATP luminescence, 72 h | Potency, µM (titrated, usually from 46.1 µM), actives largely listed as cytotoxic | actives 1.4% (n = 400,000) | AID 1347075; note: nearly all actives have a fitted effect of over 60% in size
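Cells are dispensed, compounds pinned in, plates held at 37 °C for 72 h, then CellTiter-Glo is added and luminescence read after 10 minutes. Cell line: parental KB-3-1 in phenol-red-free DMEM, 10% FBS.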
HT1080NT lethal – kills 2HG-producing HT-1080-NT fibrosarcoma cells; actives 1.6% (n = 360,000); Potency, µM (series often up to 46.1 µM), hits mostly cytotoxic; HT-1080-NT fibrosarcoma viability, CellTiter-Glo ATP luminescence, 48 h;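 note: NT is the 2HG producing partner of a matched IDH1 knockdown line; nearly all actives have a fitted effect of over 55% in size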
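Toxicity toward the 2HG-producing NT line was scored as %Activity, normalised to DMSO and no-cell wells, from CellTiter-Glo luminescence after 48 hours' treatment.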
KB-V1 MDR tox – KB-V1 MDR subline cytotoxicity. KB-V1 MDR cells viability, CellTiter-Glo, 72 h. Potency, µM (top dose mostly 46.1 µM), hits mostly cytotoxic. actives 3.4% (n = 400,000); note: nearly all actives have a fitted effect of over 60% in size
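Cytotoxicity via CellTiter-Glo luminescence after 72 h compound exposure at 37 degrees C. Cells: drug-selected KB-V1 line, DMEM phenol-red free plus 10% FBS. Compounds tested at multiple concentrations; normalized data fitted to concentration-effect curves.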
Large screens that a line does not name were inactive; ! = a repeat was not active. Calls come from the whole dose curve; as a rule, active = well fitted curve in the direction sought with a large enough effect; inconclusive = small, poorly fitted or top-dose-only effect, or another doubt; inactive = no such curve, though single readings can be large; an effect the other way counts as inactive or inconclusive.

Cc1ccc(C(=O)c2cc(C)sc2NC(=O)CN2CCN(C(=O)c3ccco3)CC2)cc1	DT40 TDP1 no CPT 18.4µM, HT1080 IDH1KD tx inconclusive, DT40 TDP1 CPT inconclusive, HT1080NT lethal inconclusive, KB-V1 MDR tox inconclusive
FC(F)(F)c1ccc(C2[C@H]3CN(CC4CCCCC4)[C@H](c4ccccc4)C34CC2(c2cccnc2)C4)cc1 (stereo not given in full)	DT40 TDP1 no CPT 16µM, DT40 TDP1 CPT inconclusive
COc1cccc(C(O)c2nc(/C=C/c3ccccc3)cs2)c1 (stereo not given)	DT40 TDP1 no CPT inconclusive, DT40 TDP1 CPT inconclusive
CCc1nc2ccc(C(=O)NCc3ccccc3OC)cn2c1N(C)Cc1ccc(OC)cc1	DT40 TDP1 no CPT 21µM, HT1080 IDH1KD tx inconclusive, DT40 TDP1 CPT 16µM, HT1080NT lethal inconclusive, KB-V1 MDR tox inconclusive
COc1ccc(OCCSc2nc3ccccc3c(=O)[nH]2)cc1	DT40 TDP1 no CPT inconclusive, DT40 TDP1 CPT inconclusive
Cn1c(/C=C/c2ccccc2)nc2ccccc21	DT40 TDP1 no CPT 16.4µM, HT1080 IDH1KD tx inconclusive, DT40 TDP1 CPT inconclusive, HT1080NT lethal inconclusive
COc1ccc(NC(=O)C2c3ccccc3OCC(=O)N2Cc2ccc3c(c2)OCO3)cc1 (stereo not given)	DT40 TDP1 no CPT inconclusive
CC(O)(c1cccc(F)c1)c1nc(-c2ccc(Cl)cc2)cs1 (stereo not given)	DT40 TDP1 no CPT inconclusive, HT1080 IDH1KD tx inconclusive, DT40 TDP1 CPT inconclusive, HT1080NT lethal inconclusive
COc1ccccc1CNC(=O)c1ccc(-c2ccccc2C(F)(F)F)o1	DT40 TDP1 no CPT 21µM, DT40 TDP1 CPT 21µM
ClC(=C\c1ccccc1)/C=N/N1CCN(c2ccccn2)CC1	DT40 TDP1 no CPT inconclusive, DT40 TDP1 CPT inconclusive, KB-V1 MDR tox 18µM
CCc1sc(C(=O)N2CCN(c3ccc(F)cc3)CC2)cc1C	DT40 TDP1 no CPT 15µM, DT40 TDP1 CPT inconclusive
Cc1ccc(Nc2nc(Nc3ccc(Cl)cc3)nc(N3CCOCC3)n2)cc1	DT40 TDP1 no CPT 18µM, DT40 TDP1 CPT 11µM (no result: HT1080 IDH1KD tx, HT1080NT lethal)
COc1cccc(/C=C/c2ccc3cccc(O)c3n2)c1	DT40 TDP1 no CPT 7.3µM, HT1080 IDH1KD tx inconclusive, DT40 TDP1 CPT inconclusive, KB-3-1 tox inconclusive, KB-V1 MDR tox inconclusive
O=C(Nc1ccc2c(c1)OCO2)N1CCN(C/C=C/c2ccccc2)CC1	KB-V1 MDR tox 21µM
CCCCC1=CC2=C(c3ccco3)C(=O)C(C)(OC(=O)c3ccc(OC)cc3)C(=O)C2=CN1CCOC (stereo not given)	none
CN(C)S(=O)(=O)N1CCC(Oc2cccc(C(=O)NC3CCCCCC3)c2)CC1	DT40 TDP1 no CPT 14.6µM, DT40 TDP1 CPT 18.4µM, HT1080NT lethal inconclusive, KB-V1 MDR tox 1.3µM
Cc1ccc(Nc2nnc(SCC(=O)Nc3cccnc3Cl)s2)cc1C	DT40 TDP1 no CPT inconclusive, HT1080 IDH1KD tx inconclusive, DT40 TDP1 CPT inconclusive, KB-V1 MDR tox 5.2µM
O=C(/C=C/c1ccco1)NC(=S)Nc1ccc(O)c(-c2nc3ccccc3s2)c1	DT40 TDP1 no CPT 21µM, HT1080 IDH1KD tx inconclusive, DT40 TDP1 CPT 18µM, KB-3-1 tox 5.8µM, HT1080NT lethal inconclusive, KB-V1 MDR tox inconclusive
Nc1ncnc2c1ccn2[C@H]1CN(Cc2ccc3c(c2)OCO3)C[C@@H](CO)O1	DT40 TDP1 no CPT 13µM, DT40 TDP1 CPT inconclusive, HT1080NT lethal inconclusive
CC(C)CNC(=O)C1(C)CCCN1Cc1ccc(S(C)(=O)=O)cc1 (stereo not given)	none
CN(Cc1ccccc1)C(=O)c1ccccc1C(=O)OCC(=O)N(Cc1ccccc1)C(C)(C)C	DT40 TDP1 no CPT 15µM, DT40 TDP1 CPT 23µM, KB-3-1 tox inconclusive, KB-V1 MDR tox inconclusive
Cc1cccc(NC(=O)CSc2nc3ccccc3nc2N2CCCCC2)c1	DT40 TDP1 no CPT inconclusive, DT40 TDP1 CPT 29µM, KB-3-1 tox inconclusive, KB-V1 MDR tox inconclusive
COc1ccc(S(=O)(=O)N2CCOC2CNC(=O)C(=O)NCCc2ccccc2)cc1 (stereo not given)	DT40 TDP1 no CPT inconclusive, DT40 TDP1 CPT inconclusive
COc1ccc2cc1Oc1ccc(cc1)C[C@H]1c3c(cc(OC)c4c3Oc3c(ccc5c3[C@H](C2)N(C)CC5)O4)CCN1C	DT40 TDP1 no CPT 5.2µM, DT40 TDP1 CPT 5.8µM, KB-V1 MDR tox inconclusive
O=C(CN1C(=O)CCC1=O)Nc1ccc(Cc2ccc(NC(=O)CN3C(=O)CCC3=O)cc2)cc1	KB-V1 MDR tox inconclusive
Cc1nnsc1C(=O)Nc1cc(Cl)ccc1Cl	HT1080NT lethal inconclusive
COc1ccc(-c2cn[nH]c2-c2ccc(OCc3ccc([N+](=O)[O-])cc3)cc2O)cc1	DT40 TDP1 no CPT 16µM, DT40 TDP1 CPT inconclusive, KB-3-1 tox inconclusive, KB-V1 MDR tox 3.7µM
O=C(CSc1nnnn1C1CCCC1)Nc1cccc(NC(=O)c2ccco2)c1	DT40 TDP1 no CPT inconclusive, KB-V1 MDR tox inconclusive
